The values below come from PubChem BioAssay AID463173 (ICCB-Longwood Screening Facility, Harvard Medical School, 2010).

Out of some 52,000 compounds screened, about 4,300 (8.3%) were called active. The sample holds actives, similar compounds and a random draw of the others, so the mix is not that of the screen. A number with no mark means an inactive call. Rule as the data show it: active = survival mostly below about 52% (no sharp cut-off); inactive = mostly above about 56%.

For the test, the system named is DeltatarO mutant. In words: growth inhibition of S. aureus wild type versus tarO mutant, primary screen, teichoic acid synthesis inhibitors, RN4220, OD600 (AID 463173). Conditions: OD600, 18 h, hits give low values, screened at 18.75 µg/mL (by protocol).
Turning to `CCN(CC)C(=O)c1sc2c(c1C)c(=O)n(-c1ccc(C)c(C)c1)c(=O)n2Cc1cc(=O)n2c(C)cccc2n1`, the survival was 49%.
As for `Cc1ccc(CN(Cc2ccco2)C(=O)c2oc3ccc(C)cc3c2C)cc1`, the survival is 54%.
In the case of `COc1cc2c(C(=O)N3CCN(c4cc(Cl)ccc4C)CC3)cn(CC(C)C)c(=O)c2cc1OC`, the survival is 40% (active).
For `COc1ccc(CNC(=O)c2cccc(-n3cnc4cccnc43)c2C)cc1` the value was 90%; for `CCc1cccc(CC)c1NC(=O)Cn1nnc2sc(-c3ccccc3)cc2c1=O`, 49%.
For `Cc1ccc(Cl)cc1N1CCN(CCNC(=O)Nc2ccccc2Cl)CC1` the value was 77%; for `COc1ccc(OC)c(CNC(=O)NCc2noc3ccc(C)cc23)c1`, 104%.
In the case of `COCCCNc1ncnc2c1cnn2-c1ccc(F)cc1`, the survival was 86%.
For `COc1ccc(-c2noc(CN(C)S(=O)(=O)c3c(C)cc(C)cc3C)n2)cc1OC`, the survival is 45%.
Regarding `Cc1ccc(Cl)cc1NC(=O)C(C)n1nnc2sc3c(c2c1=O)CCCC3` (configuration not stated), the survival was 69%.
On to `Clc1ccc(-c2nnn3c2nc(NC2CCCCC2)c2ccccc23)cc1`, for which the survival was 17% (active).
As for `COC(=O)c1ccccc1NC(=O)CCCn1c(C)c2cnn(-c3ccccc3)c(=O)c2c1C`, the survival was 90%.
Consider `CCN(c1ccccc1)S(=O)(=O)c1ccc(NC(=O)c2cc(=O)c3ccc(C)c(C)c3o2)cc1`, for which the survival is 64%.
Consider `CCOc1cccc(-c2nc3ccccc3c(=O)o2)c1`, for which the survival was 35% (active).
For `Cc1ccc(C)c(OCCn2c(-c3ccc(Cl)cc3)nc3ccccc3c2=O)c1C` the value was 73%.
For `CSc1nc2c([nH]c3ccccc32)c(=O)n1-c1ccc(C)cc1` the value was 87%; for `CCc1ccc(CNc2ncc(-c3cccc(OC)c3)n2C)cc1`, 8% (active); for `Cc1ccc(-c2nc3cc(C(C)C)ccc3o2)cc1NC(=O)c1cccs1`, 57%.
As to `COc1ccccc1NC(=O)c1cc(=O)c2ccc(C)c(C)c2o1`, the survival is 41% (active).
For `CCOC(=O)COc1cc(C)c(Cl)cc1C(=O)c1ccn2nc(-c3ccc(OC)cc3)cc2n1` the value was 92%; for `O=S(=O)(c1ccccc1)c1nc(-c2cccs2)oc1N1CCCCC1`, 116%; for `COc1ccc(CCNC(=O)c2ccc3c(c2)CCN3S(=O)(=O)c2ccc(C)cc2)cc1`, 43% (active).
For the compound `Cc1[nH]c2ccc(CNS(=O)(=O)c3ccc(S(=O)(=O)N4CCOCC4)cc3)cc2c1C`, the survival was 91%.
For `CC1CCCN(Cc2c(O)ccc3c(=O)c(Oc4ccccc4Cl)c(C(F)(F)F)oc23)C1` (configuration not stated) the value was 88%; for `CC(=O)c1cc(-c2ccc(F)cc2)n(CCC(=O)NCc2ccccc2C)c1C`, 81%; for `COc1ccccc1-c1nc(SCC(=O)Nc2ccc(C)c(C)c2)n[nH]1`, 43% (active).
With `CC(C)c1ccc(CN(Cc2ccco2)c2cnc(S(C)(=O)=O)nc2C(=O)Nc2ccc(F)cc2)cc1`, the survival is 49%.
For `Cc1ccccc1N1CC(c2nc3ccccc3n2Cc2ccc(Br)cc2)CC1=O` (configuration not stated), the survival is 25% (active).
With `CN(C)Cn1c(O)c(N=NC(=O)c2ccccc2)c2ccccc21`, the survival was 93%.
With `CC(C)c1ccc(Cn2c(COc3ccccc3)nc3ccccc32)cc1`, the survival was -1% (active).
Regarding `CCC1CN(S(=O)(=O)c2cc(-c3cc(C)no3)ccc2OC)c2cc(Cl)ccc2O1` (configuration not stated), the survival was 62%.
Take `Cc1c(Cl)cccc1N1C(N)=C(C#N)C(c2cc(CN3CCOCC3)cs2)C2=C1CCCC2=O` (configuration not stated): the survival is 128%.
On to `CCN1CCN(CCC(=O)Nc2ccc3c(c2)CCC3)CC1`, for which the survival was 95%.
As for `CCc1ccc(NC(=O)C2CCCN2S(=O)(=O)c2ccc3nc(-c4ccccc4)[nH]c3c2)cc1` (configuration not stated), the survival is 82%.
As to `CSc1ccc(CCNC(=O)Cn2nc(C)n3c(cc4sccc43)c2=O)cc1`, the survival was 88%.
Turning to `Cc1oc2c(c(C)cc3oc(=O)c(CC(=O)NCc4ccc(F)cc4)c(C)c32)c1C`, the survival is 89%.
As for `C/C(=N\NC(=O)c1cc2ccccc2cc1O)c1ccc(N)cc1`, the survival is 70%.
For `O=C(NCCSc1c[nH]c2ccccc12)c1ccccc1Cl`, the survival was 57%.
For `CCN(CC)C(=O)Cn1c(=O)n(-c2ccc(OC)cc2OC)c(=O)c2c(C)c(C(=O)N(CC)CC)sc21` the value was 89%; for `CCCN(C(=O)Cn1ncc2c([nH]c3ccccc32)c1=O)c1ccc(F)cc1`, 101%.
For the compound `Cc1ccc(-c2noc(CSc3nnc(C)n3-c3ccc(F)cc3)n2)cc1`, the survival is 61%.
Turning to `O=C(/C=C/c1ccco1)NC(=S)NC1CCCCC1`, the survival was 115%.
`CC1CCCCN1C(=O)CSc1nnc2c3ccccc3n(CC(=O)O)c2n1` (configuration not stated): the survival was 97%.
As for `COc1cccc(NC(=O)Cn2c(=O)n(CC(=O)NCCc3ccccc3)c(=O)c3sccc32)c1`, the survival was 45% (active).
Consider `CC1C(C(=O)Nc2ccccc2)CCCC1(C)C(=O)O` (configuration not stated), for which the survival is 80%.
For the compound `Cc1ccn2c(=O)cc(CSc3nnc(C)s3)nc2c1`, the survival is 77%.
For the compound `O=C(c1ccccc1)N1CCc2cc(CNS(=O)(=O)c3ccccc3Cl)ccc21`, the survival is 78%.
The result for `Cc1cc(C)c2c(=O)cc(C(=O)Nc3ccccc3Cl)oc2c1` reads 62%; that for `CCOC(=O)c1c(C)n(-c2ccccc2)c2ccc(OC(=O)COc3ccccc3)cc12`, 70%.
Consider `Cc1nn(C)c(C)c1S(=O)(=O)N(CC(=O)Nc1ccc(F)cc1F)c1ccc(C(C)C)cc1`, for which the survival was 94%.
For `CCS(=O)(=O)N1CCN(Cc2ccccc2)CC1`, the survival is 72%.
In the case of `Cc1ccc(-c2onc(C)c2C)cc1S(=O)(=O)NC1CCCCC1`, the survival is 77%.
Turning to `Cn1c(=O)[nH]c(=O)c2c1nc(NCCO)n2CC(O)COc1ccccc1` (configuration not stated), the survival was 165%.
As to `Cc1ccc(N2CC(NC(=O)c3ccccc3C(F)(F)F)CC2=O)cc1C` (configuration not stated), the survival was 55%.
Consider `Cc1ccc(NC(=O)c2c3c(nc4ccccc24)C(=O)N(C2CCCCC2)C3)cc1F`, for which the survival is 102%.
Turning to `CCc1ccc2ncc3c(-c4ccc(C)cc4)nn(CC(=O)NCc4ccccc4)c3c2c1`, the survival was 57%.
For `Fc1ccc(F)c(Nc2c3c(nc4ccc(Cl)cc24)CCC3)c1` the value was -18% (active).
Turning to `CCCc1ncc(C(O)c2ccccc2OC)n1C` (configuration not stated), the survival is 85%.
With `Cc1ccc(Nc2nc3ccc(C(=O)c4ccccc4)cc3n3c(C)nnc23)c(C)c1`, the survival is 105%.
Regarding `CC(C)(C)c1ccc(C(=O)Nc2nc3nc(-c4ccccc4)cc(=O)n3[nH]2)cc1`, the survival is 94%.
For `Cc1ccc(CN2C(=O)SC(Nc3ccc(Cl)cc3)C2=O)cc1` (configuration not stated), the survival was 30% (active).
Regarding `COc1ccc(NC(=O)Cc2csc(C)n2)cc1`, the survival was 47%.
As for `COc1cc(C(=O)NCc2nnnn2-c2ccc(C)c(C)c2)cc(OC)c1OC`, the survival was 98%.
`COc1cccc(-c2nc(S(=O)(=O)c3ccccc3)c(N3CCCCC3)o2)c1`: the survival is 61%.
For `CCCCCn1c(NCc2ccccc2OC)nc2ccccc21`, the survival was -1% (active).
In the case of `CCOc1ccc(NS(=O)(=O)c2ccc(-c3cc(C)no3)s2)cc1`, the survival is 87%.
In the case of `Cc1ccc(N2CCN(c3c(CN4CCCC4)c(=O)oc4ccccc34)CC2)c(C)c1`, the survival is 67%.
For `COc1ccc(CNCc2c(C(=O)O)c(C)n(Cc3ccccc3C)c2C)cc1OC` the value was 91%.
For `CC(=O)c1ccc(NC(=O)C2CCC(CNS(=O)(=O)c3ccc(Br)s3)CC2)cc1` (configuration not stated), the survival was 69%.
`Cc1ccc(CNC(=O)c2cccc(Nc3nc4ccccc4n4nnnc34)c2)cc1`: the survival is 45%.
For `Cc1cccc(NS(=O)(=O)c2ccc3c(c2)CC(C)N3C(=O)C2CCC2)c1C` (configuration not stated) the value was 78%.
Turning to `Cc1cccc(CCNC(=O)CCc2c(C)nc3c(c(C)nn3-c3ccccc3)c2C)c1`, the survival is 48% (active).
Consider `COc1cc(OC)c(NC(=O)Cn2cnc3nc4c(cc3c2=O)CCCC4)cc1Cl`, for which the survival was -5% (active).
For `CC(C)(C)OC(=O)N1CCC(c2nnc(SCc3ccccc3Cl)o2)CC1` the value was -1% (active); for `CCN(CCCNC(=O)c1cc2cc3ccc(OC)cc3nc2s1)c1ccccc1`, 97%; for `O=C(O)CC1CCCC(c2ccccc2)C1=O` (configuration not stated), 91%.
On to `COC(=O)c1ccc(Cn2nnc3c(=O)[nH]c(C4CCCN(S(=O)(=O)c5ccccc5Cl)C4)nc32)cc1` (configuration not stated), for which the survival is 68%.
Take `CCc1nc(Nc2ccc(F)c(Cl)c2)c2c3c(sc2n1)CCCC3`: the survival was -4% (active).
The result for `COc1ccc(CCNC(=O)C2CCCN(S(=O)(=O)c3ccc4c(c3)oc(=O)n4C)C2)cc1OC` (configuration not stated) reads 72%.
As for `COc1ccc(-c2nsc(NC(=O)c3cccc(OC)c3)n2)cc1`, the survival is 85%.
For the compound `Cc1ccc(-n2nc(C(=O)N3CCN(c4ccccc4F)CC3)c3c4ccccc4n(C)c3c2=O)cc1`, the survival is 88%.
In the case of `CCCN1CCN(C(=O)Cn2ncc3c4ccccc4n(Cc4cccc(Cl)c4)c3c2=O)CC1`, the survival is 72%.
The result for `CCOC(=O)c1ccc(N2C(=O)c3[nH]nc(-c4ccc(C)cc4)c3C2c2cccc(F)c2)cc1` (configuration not stated) reads 117%; that for `Cc1cc2nc(-c3ccc(NC(=O)c4ccc(OCC(C)C)cc4)cc3)oc2cc1C`, 78%.
As for `CCCCN(CC)C(=O)CSc1c2c(nc3ccc(Cl)cc13)CCCC2`, the survival is -2% (active).
As for `O=C(CSc1nc2c([nH]c3ccccc32)c(=O)n1-c1ccccc1)Nc1cccc(C(F)(F)F)c1`, the survival is -4% (active).
For `CCOC(=O)C1CCN(C(=O)c2ccc(C)c(NC(=O)c3nsc4ccccc34)c2)CC1`, the survival was 88%.
